# Screens deposited in PubChem by Broad Institute.
# The entries come from a sample that favours hits as a whole.
# Tgondii IFNg – T. gondii growth inhibition under IFN-gamma; Toxoplasma gondii growth in IFN-gamma-treated host cells; hits give low values; activity change, negative = inhibition, % (test concentration not listed); 69,000 compounds, 3.8% hits; in the data active = activity change below about -70%, passing the limit was not always enough;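 note: host cells are HeLa cells infected with Toxoplasma gondii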
# * = called active by the depositor.
SMILES,Tgondii IFNg
COc1cc(C(F)(F)F)nc2ccc(C#CCOC(=O)Nc3cccc(Cl)c3)cc12,-108.7*
Cn1cc(S(=O)(=O)Nc2ccc(C(O)CN3CCCCC3)cc2)c(=O)n(C)c1=O (stereo unspecified),9.7
CC(=O)Nc1nc2c(C)cc(C)cc2s1,92.8
Cc1ccc(C(NC(=O)c2cc(CN3CCOCC3)c(C)o2)c2ccncc2)cc1C (stereo unspecified),-2.7
CCOC(=O)c1csc(-c2snnc2C)n1,-15.7
Cc1ccc(NC(=O)C(=O)NCCc2csc(-c3ccc(C)cc3)n2)cc1,56.5
CCOC(=O)c1[nH]ncc1-c1c(-c2ccccc2)ncn1C1CC=CC1,-39.1
COCCn1c2c([n+](Cc3cnccn3)c1C)C(=O)c1ccccc1C2=O,-83.3*
COc1cccc(S(=O)(=O)N(C)C[C@H]2OCc3ccccc3-c3c(n(C)c4ccccc34)C(=O)N([C@@H](C)CO)C[C@H]2C)c1,-72.3*
O=c1[nH]c(=O)n([C@H]2C[C@H](O)[C@@H](CO)O2)cc1I,21.2
CCc1noc(CCC(=O)N2CCOC(C)(C(=O)NC3CCCC3)C2)n1 (stereo unspecified),-30.4
Cc1oc(-c2ccc(C(=O)NCC3CCCO3)cc2)nc1CN1CCN(c2ccccc2)CC1 (stereo unspecified),94.6
CCN(Cc1ccncc1)C(=O)c1cc(NC(C)=O)ccc1Cl,77.3
Cc1cccnc1CC(C)Nc1cc(N2CCOCC2)nc(N)n1 (stereo unspecified),5.6
Cc1c(-c2ccc(O)cc2)n(Cc2ccc(OCCN3CCCCCC3)cc2)c2ccc(O)cc12,-76.1*
CC(=O)N1CCC(C(=O)NCc2ccccc2)(N(C(=O)c2ccc(C)cc2)c2ccc(C)c(F)c2)CC1,5.9
CCCCN(Cc1ccccc1)C(=O)c1cc2cccnc2n(Cc2ccccc2)c1=O,-47.5
C[N+](C)(CCOc1ccccc1)Cc1ccccc1,85.2
CN(C)CCN1CCO[C@@H]2CN(Cc3nccs3)C[C@@H]21,6.2
CCc1ccc(NC(=O)c2nc(Nc3ccccc3)c3ccccc3n2)cc1,-5.9
Cc1cc(N2CC(c3ccccn3)C2)nc(-c2ccccc2O)n1,-13.6
Cc1cccnc1CN1CCC2(CC(NC(=O)c3cnccn3)C2)C1 (stereo unspecified),39.7
CO[C@@H]1CCN(C(=O)c2cc(C3CC3)on2)C[C@@H]1Cc1ccccc1,-17.9
Cc1cccc(CN2CCC3(CC2)N=C(c2ccc(C)c(C)c2)C(=O)N3)c1,-17.0
CN(C)C(=O)CCCn1cnc(-c2ccccc2)c1-c1cc2ccccc2[nH]1,-5.9
SMILES,Tgondii IFNg
CCc1nc(C)cc(-c2cccc3cccnc23)n1,0.8
O=C(O)C(c1ccc(O)cc1)n1cnnn1 (stereo unspecified),26.1
COc1cccc2cc(-c3cncn3CCCC(C)(C)CO)oc12,11.1
O=C(Nc1cc(F)c(Br)cc1F)C(F)(F)Sc1ccccc1,8.9
CN(C)C(=O)[C@H]1C[C@@H]2CCN(S(C)(=O)=O)C[C@H]2O1,-2.3
CC(C)c1ccc(S(=O)(=O)N2CCC3(CC2)NCCN=C3NC2CCCCC2)cc1,-13.0
COc1ccc(CNc2n[nH]c(=S)s2)cc1,408.2
CC(C)C(=O)N1CCCc2cc(-c3csc(N(C)C(=O)C4CCC4)n3)ccc21,-9.9
CN1C(=O)CCc2cc(NS(=O)(=O)c3ccc(Br)cc3)ccc21,-95.1*
CCCCOC(=O)N1CCc2c(nc(N(C)C)[nH]c2=O)C1,-15.9
CN(Cc1cnc(N2CCOCC2)nc1)CC1Cc2ccccc2CN1C (stereo unspecified),-3.3
CC(C)C1CN(C(=O)COc2cccnc2)CCC(=O)N1CC1CC1 (stereo unspecified),14.7
CNC(=O)c1cnn(-c2nc(N)c3ncn([C@@H]4O[C@H](CO)C(O)C4O)c3n2)c1 (stereo partly specified),17.4
COc1cc(NS(C)(=O)=O)ccc1Cc1c2ccccc2nc2ccccc12,-83.3*
CNCc1ccc([C@@H]2CN(C(C)=O)C[C@H]2C(=O)N(C)C)cc1,21.5
O=c1cc(-c2ccccc2)oc2c(O)c(O)ccc12,-91.5*
COc1cccc(CC2(CO)CCN(c3ccc(C(C)=O)cn3)CC2)c1,-28.8
O=C(c1cc2cccnc2n(Cc2ccc(Cl)cc2)c1=O)N1CCN(c2ccc(F)cc2)CC1,-97.7*
